Values joined by “and” are separate entries in the source; they are usually repeats but may differ in a detail not shown here. Equal entries are not always repeated. Out of some 330,000 compounds screened, about 1,100 (0.33%) were called active. Rule as the data show it: active = inhibition above about 85%; inactive = the rest. What follows is part of a selection rich in actives, with near analogues and random picks from the rest. Some compounds were tested as several samples or in several runs, with calls that do not always agree.
Experiment: growth inhibition of S. aureus RN4220, primary screen, OD600 (AID 1259311);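 also: plate controls were untreated cells for no effect and reference antibiotic for full effect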
Conditions: OD600, 16 h, stronger effect = higher value

SMILES | inhibition
CCCCCCCCCCCCn1ccc(=N)cc1 | 101% (active)
COc1cccc(NC(=S)N(Cc2ccc(C)cc2)Cc2ccccn2)c1 | 2.66% (inactive)
O=C(CCl)N(Cc1cccc([N+](=O)[O-])c1)c1cccc(Cl)c1 | 94.9% (active)
CC(C)(C)OC(=O)NC(Cc1ccccc1)C(=O)NC(CO)C(O)C1CC1C(=O)NC1CC1 (stereo not drawn) | 2.57% (inactive)
C#C[C@]1(O)CCC2C3CCC4=Cc5nc6nc7ccccc7n6cc5C[C@]4(C)C3CC[C@@]21C (stereo partly drawn) | -13.8% (inactive)
CCCn1c(=O)c(-c2ccccc2)c(O)c2ccccc21 | 4.44% (inactive)
CC(=NNc1cc(C)nc(NCc2ccccc2)n1)c1ccc([N+](=O)[O-])cc1 | -7.45% (inactive)
CNC(=O)C(=NO)c1ccccc1 | 0.94% (inactive)
O=C(NCc1ccccc1)C1=CC(c2ccc(C(F)(F)F)cc2)CC(OCc2ccc(CO)cc2)O1 (stereo not drawn) | 5.86% (inactive)
COc1ccc(NC(=O)ON=Cc2ccc(Br)cc2)cc1 | 5.53% (inactive)
Cc1ccccc1NC(=O)C(C)ON=Cc1cccc([N+](=O)[O-])c1 (stereo not drawn) | 4.13% (inactive)
Cc1ccc(OCC(=O)NN=Cc2cc([N+](=O)[O-])ccc2N2CCCCC2)cc1 | 15.8% (inactive)
Cc1cccc(OCC(=O)NC2CC(C)(C)NC(C)(C)C2)c1 | -1.7% (inactive)
CCCCN1C(=S)NCC1Cc1ccc(O)cc1 (stereo not drawn) | 4.99% (inactive)
Cc1ccc(N2C(=O)C3N=NN(CC(=O)N4N=C(c5cccc6ccccc56)CC4c4ccccc4)C3C2=O)cc1 (stereo not drawn) | 1.33% (inactive)
Cn1ccc(=Nc2ccc(NC(=O)c3ccc(N=c4ccn(C)c5ccc([N+](=O)[O-])cc45)cc3)cc2)cc1 | 95.4% (active)
Cc1cccc(NC(=O)c2ccc([N+](=O)[O-])o2)c1 | 35.2% (inactive)
N#CC(=NNc1ccc(Cl)cc1)C(=O)c1ccccc1 | 100% (active)
Cc1cc(N=Nc2ccc3ccccc3c2)ccc1O | 99.9% (active)
Cc1cccc(C(=O)Oc2ccccc2C=NNc2ccc([N+](=O)[O-])cc2)c1 | -8.66% (inactive)
O=C(/C=C/c1ccc([N+](=O)[O-])o1)NNC(=O)c1ccc(F)cc1 | 99.6% (active)
CC(C)c1nnc(NC(=O)COC(=O)/C=C/c2ccc([N+](=O)[O-])cc2)s1 | -2.74% (inactive)
Cc1nc2c(-c3ccccc3)c(C)[nH]n2c(=O)c1Cl | 5.58% (inactive)
COc1ccc(C2=NN(c3nc4ccccc4s3)C(=O)C2)cc1 | 97.7% (active)

SMILES | inhibition
N#CC(=NNc1cc(Cl)cc(Cl)c1)c1nnc2n1CCCCC2 | 0.845% (inactive)
COc1ccc2c(c1)C(=O)CC(c1ccccc1)O2 (stereo not drawn) | 2.06% (inactive)
Cn1cc(Cl)c(C(=O)NNC(=S)Nc2cccc(Cl)c2)n1 | 4.73% (inactive)
CCc1ccc2c(c1)C1(NN=C(c3ccccc3)S1)C(=O)N2 (stereo not drawn) | 92.6% (active)
CC(=NNC(=O)CNC(=O)C1COc2ccccc2O1)c1ccc([N+](=O)[O-])cc1 (stereo not drawn) | 2.91% (inactive)
CCn1c(/C=C/c2ccc([N+](=O)[O-])o2)nc2ccccc2c1=O | 11.2% (inactive)
OCCC1CC(O)C(O)[C@@]2(CCCc3ccccc3O2)O1 (stereo partly drawn) | -1.69% (inactive) and 51.2% (inactive) and 98.7% (active)
Cc1[nH]n(-c2cccc(Cl)c2)c(=O)c1-c1ccc(Cl)cc1 | 106% (active)
Cc1cccc(NC(=S)Nc2ccc(Cl)c(Cl)c2)c1 | 98.8% (active)
CCCCNC(=O)CC1S/C(=N/N=Cc2ccc(OC)cc2)NC1=O (stereo not drawn) | 10.5% (inactive)
COCCNC(=O)C1CCCN1S(=O)(=O)c1cccc2cccnc12 (stereo not drawn) | 6.77% (inactive)
COc1ccc(S(=O)(=O)Nc2ccc3c(c2)C(=O)N(C(C)CO)CC(C)C(CN(C)CC2CC2)O3)cc1 (stereo not drawn) | 1.05% (inactive)
NC(Cc1ccc(O)cc1)c1cn(C(CCC(=O)O)C(=O)N2CCNCC2)nn1 (stereo not drawn) | 3.88% (inactive)
O=C(NN=Cc1ccsc1)c1cc(-c2cccs2)nc2ccccc12 | 2.77% (inactive)
O=C(COC(=O)c1ccc(F)cc1)NCC1COc2ccccc2O1 (stereo not drawn) | -4.66% (inactive)
COc1ccc(CS(=O)/C(Cl)=C(/Cl)C(=O)Nc2ccc(OC)nc2)cc1 (stereo not drawn) | 1.8% (inactive)
COc1ccc(C(=O)/C=C/c2cccnc2)c(OC)c1 | 2.36% (inactive)
Cc1ccc(C=NNC(=O)c2ccco2)cc1 | -0.191% (inactive)
CC1CN(C(=S)Nc2ccccc2F)CC(C)O1 (stereo not drawn) | -2.44% (inactive)
CC(=O)NN=C(C)CC(=O)Nc1ccc2c(c1)OCCO2 | 1.21% (inactive)
NC(COc1cc(Cl)cc(Cl)c1)=NO | 1.6% (inactive)
COc1ccc(C=NNC(=O)C(=O)N2CCCCCC2)cc1 | 0.0129% (inactive)
S=c1[nH]nc(-c2cccc(Cl)c2)n1N=Cc1ccc(-c2ccccc2Br)o1 | 10.7% (inactive)
COc1ccc(C=NN=Cc2ccc(OC)c(OC)c2)cc1OC | -1.08% (inactive)

SMILES | inhibition
CCCc1c(C(=O)NN=Cc2ccc(OC)c(OCc3ccccc3)c2)nnn1-c1nonc1N | 14% (inactive)
CCOC(=O)C=c1sc(=C(C#N)C(=O)OCC)n(-c2ccccc2)c1=O | -0.54% (inactive)
CC(C)CCn1c(=O)c(C(=O)NN=Cc2cccc(F)c2)c(O)c2ccccc21 | 101% (active)
CN(C)c1ccc(C(=NO)C(F)(F)F)cc1 | 19.2% (inactive)
COC(=O)C1(C)NC(c2ccc(C)cc2)C2C(=O)N(c3ccc(F)cc3)C(=O)C21 (stereo not drawn) | -0.392% (inactive)
CCN1CC2C3C(=O)N(C)C(=O)C3[C@](Cc3ccccc3)(C1=O)N2C(=O)c1ccccc1 (stereo partly drawn) | 1.95% (inactive)
COc1ccccc1CN1CCN(C(c2ccccc2)c2ccccc2)CC1 | -0.651% (inactive)
CC1(C)SC2C(NC(=O)COc3ccccc3)C(=O)N2C1C(=O)O (stereo not drawn) | 99.8% (active)
CC(N)=C(C#N)C(=O)CSc1ccccc1F | 5.44% (inactive)
O=C1CCC(O)CCN1CCC(Sc1ccccc1)c1ccccc1 (stereo not drawn) | 10.9% (inactive)
COc1ccc(-c2csc3ncnc(N4CCN(S(=O)(=O)c5ccccc5C#N)CC4)c23)cc1 | 96.6% (active)
Cc1nnc(SCc2cc(=O)[nH]c(N3CCN(Cc4ccccc4)CC3)n2)s1 | 1.62% (inactive)
CCCCCn1c(=O)c(C(=O)NCc2ccccc2)c(O)c2ccccc21 | -1.56% (inactive)
CCOC(=O)C1(CCOc2ccccc2)CCN(Cc2ccc(C#CCCO)cc2)CC1 | 5.24% (inactive)
O=C(Nc1ccc2ccccc2c1)Nc1ccc2snnc2c1 | 106% (active)
CN1CCN(CCNC(=O)Nc2ccc([N+](=O)[O-])cc2)CC1 | 2.31% (inactive)
CC(NC(=O)c1nc[nH]c1C(=O)NC(C)c1ccccc1)C(=O)OCc1ccccc1 (stereo not drawn) | 6.68% (inactive)
CC(=O)OC1CC[C@@]2(C)C(CCC3C4CCC(C(C)O)[C@@]4(C)CC(=O)C32)C1 (stereo partly drawn) | 3.21% (inactive)
CN1CCN(N=Cc2nc(-c3ccccc3Cl)n3ccccc23)CC1 | 7.72% (inactive)
COc1ccc(CN(Cc2ccc(OC)cc2)C(=O)c2cccs2)cc1 | 6.45% (inactive)
CC(C)CC(NC(=O)c1[nH]cnc1C(=O)NC(C)C(=O)OC(C)(C)C)C(=O)OC(C)(C)C (stereo not drawn) | 4.67% (inactive)
CCOC1OC(C(=O)N2CCCCCCC2)=CC(c2ccc(C(F)(F)F)cc2)C1CCCO (stereo not drawn) | 7.41% (inactive) and 6.78% (inactive)
CCCn1c(=O)c(C(=O)Nc2cc(C)ccn2)c(O)c2ccccc21 | 8.88% (inactive)
CCCCCCCCn1c2c(c(=N)c3c1CCC3)CCCC2 | 100% (active)

SMILES | inhibition
O=C(Nc1ncc([N+](=O)[O-])s1)C1COc2ccccc2O1 (stereo not drawn) | 92.1% (active)
N#CC(=NNc1ccc(Cl)cc1)C(=N)N1CCCCC1 | -2.55% (inactive)
COC(=O)[C@@]1(Cc2ccc(OC)cc2)C2c3cc(C(=O)N4CCCC4)n(CCSCCO)c3CC2CN1C(=O)c1ccccc1 (stereo partly drawn) | 3.17% (inactive)
Cc1ccc(NS(=O)(=O)c2cc([N+](=O)[O-])ccc2NN=Cc2sc(N3CCOCC3)nc2-c2ccccc2)c(C)c1 | -5% (inactive)
Cc1cc(NC(=O)COc2ccc([N+](=O)[O-])cc2)no1 | -0.977% (inactive)
O=C(CSc1nc2ccccc2c(=O)n1-c1ccccc1F)N1CCOCC1 | -0.567% (inactive)
Cc1nc2ccccc2c(=O)n1-c1ccc(Cl)cc1Cl | 2.26% (inactive)
COc1ccc2c(c1)SC(C)CC2=O (stereo not drawn) | -12.2% (inactive)
CCCCC1CC1C(NC(=O)c1ccco1)c1ccccc1C(F)(F)F (stereo not drawn) | 6.05% (inactive)
CON=Cc1ccc(N2CCOCC2)c([N+](=O)[O-])c1 | 6.02% (inactive)
N#CC1=C(SCc2ccccc2)NC(=O)C(C#N)C12CCCC2 (stereo not drawn) | 13.6% (inactive)
Cc1cc(=O)n2[nH]c(-c3cccc(Cl)c3)cc2n1 | 0.714% (inactive)
S=C(Nc1ccccc1)Nc1ccc2ccccc2c1 | -8.9% (inactive)
CC(=NN=C(c1ccccc1)c1ccccc1)c1ccco1 | 7.82% (inactive)
O=C(CN1CCSCC1)NN=Cc1ccc(F)cc1F | 6.36% (inactive)
CCOCC(=O)Nc1ncc(S(=O)(=O)c2ccc([N+](=O)[O-])cc2)s1 | 90.6% (active)
OCCC1CC(O)C(O)[C@]2(Cc3ccccc3O2)O1 (stereo partly drawn) | 1.1% (inactive) and -0.123% (inactive) and 7.32% (inactive)
CC(=O)Nc1cccc(C(C)=NNc2ccc(S(=O)(=O)Nc3ccccc3C(=O)O)cc2[N+](=O)[O-])c1 | -10.1% (inactive)
Cc1c(O)ccc(C(Cc2ccc3ccccc3n2)=NN)c1O | 4.37% (inactive)
CCc1ccc(C=NNc2nn[nH]n2)cc1 | 0.812% (inactive)
COc1cc(C(=O)NN=Cc2cn(Cc3cccc(F)c3)c3ccccc23)ccc1O | -2.54% (inactive)
